Results reported in the supplement of paper PMC10681739.

Experiments:
ETS1 [1] = target: T1, ETS1 (UniProt P14921); assay: ETS1 binding intensity (PBM fluorescence), ETS1 alone (arbitrary fluorescence units); higher = stronger binding; settings: ETS1 concentration 1 nM; RUNX1 concentration 0 nM
T1 sequence: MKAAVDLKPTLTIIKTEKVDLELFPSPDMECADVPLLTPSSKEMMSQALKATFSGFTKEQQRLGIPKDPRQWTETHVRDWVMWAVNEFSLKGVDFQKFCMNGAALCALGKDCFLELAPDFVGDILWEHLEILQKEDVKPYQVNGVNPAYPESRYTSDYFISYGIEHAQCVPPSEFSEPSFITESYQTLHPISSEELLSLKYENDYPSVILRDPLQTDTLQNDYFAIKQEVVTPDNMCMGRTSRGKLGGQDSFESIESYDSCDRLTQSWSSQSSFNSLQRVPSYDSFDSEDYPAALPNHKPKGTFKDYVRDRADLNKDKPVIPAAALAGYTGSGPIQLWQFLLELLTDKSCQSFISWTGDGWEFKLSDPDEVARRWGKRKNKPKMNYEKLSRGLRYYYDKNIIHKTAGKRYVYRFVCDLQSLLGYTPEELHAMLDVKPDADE

RUNX1 [2] = target: RUNX1 (UniProt Q01196); assay: RUNX1 binding intensity (PBM fluorescence), RUNX1 alone (arbitrary fluorescence units); higher = stronger binding; settings: RUNX1 concentration 2 nM; ETS1 concentration 0 nM
Sequence of RUNX1 (Q01196 whole entry): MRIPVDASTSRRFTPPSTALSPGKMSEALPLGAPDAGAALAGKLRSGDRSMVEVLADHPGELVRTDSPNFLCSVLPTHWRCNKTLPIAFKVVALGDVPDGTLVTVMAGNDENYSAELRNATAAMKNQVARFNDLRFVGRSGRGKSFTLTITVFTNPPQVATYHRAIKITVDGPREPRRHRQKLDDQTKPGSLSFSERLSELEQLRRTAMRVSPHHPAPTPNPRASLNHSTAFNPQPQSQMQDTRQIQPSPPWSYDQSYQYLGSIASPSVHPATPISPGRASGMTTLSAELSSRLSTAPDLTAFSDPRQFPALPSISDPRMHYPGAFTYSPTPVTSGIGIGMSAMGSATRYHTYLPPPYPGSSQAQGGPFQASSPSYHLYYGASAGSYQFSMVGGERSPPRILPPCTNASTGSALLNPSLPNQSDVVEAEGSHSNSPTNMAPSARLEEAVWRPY
Protocol: (§1)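 Cooperative gcPBM on 36-bp genomic probes with neighbouring ETS1 and RUNX1 sites. Recombinant human RUNX1 (2 nM) was incubated alone or with ETS1 (25 nM) and detected with anti-RUNX1 antibody plus Alexa488 secondary. Values are medians over 4 replicate spots; the RUNX1+ETS1 data were normalised to the RUNX1-only data. The probes sit in constant array flanks that are not printed.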

ETS1 [3] = target: T1, ETS1; assay: ETS1 binding intensity (PBM fluorescence) in presence of RUNX1, normalised to ETS1-only experiment (arbitrary fluorescence units); higher = stronger binding; settings: ETS1 concentration 1 nM; RUNX1 concentration 25 nM
RUNX1 [4] = target: RUNX1 (UniProt Q01196); assay: RUNX1 binding intensity (PBM fluorescence) in presence of ETS1, normalised to RUNX1-only experiment (arbitrary fluorescence units); higher = stronger binding; settings: RUNX1 concentration 2 nM; ETS1 concentration 25 nM
Protocol: as §1
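For RUNX1 binding intensity (PBM fluorescence) in presence of ETS1, normalised to RUNX1-only experiment in this document: Full-length recombinant human ETS1 or RUNX1 bound to double-stranded 36-bp genomic probes on microarrays, detected by protein-specific primary antibody and Alexa488 secondary, spot fluorescence as median of four replicate spots.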
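For RUNX1 binding intensity (PBM fluorescence), RUNX1 alone in this document: Full-length recombinant human RUNX1 bound to double-stranded 36-bp genomic probes on a high-density microarray, scored as Alexa488 fluorescence per spot via anti-RUNX1 antibody, median of four replicate spots.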

Sequence | ETS1 binding intensity (ETS1 [1]) | RUNX1 binding intensity (RUNX1 [2]) | ETS1 binding intensity (ETS1 [3]) | RUNX1 binding intensity (RUNX1 [4])
AATGCCGGATATTGGTTCTGGTAAGCCACAAAAAAG | 1720 | 836 | 4090 | 1390
AGCCCGGCTTCCGGCGCGTGCCGCTGCGGCTGCAGG | 791 | 678 | 1030 | 1370
AACGACAAACCGGAAGTATGGTTTGCCGCCTGAAGC | 17000 | 754 | 19500 | 1620
GCTCCTCCCGGATATAAAGCCCCAAACCACGCCACT | 724 | 1140 | 1610 | 1410
TGGTTTCTCACTGGCGGATGTGGGTGGGTCGCCTCC | 4130 | 723 | 6390 | 1100
GCGGAGCGAGCGGCCGGATGCGGTCACCATAGAGAC | 4210 | 917 | 25200 | 8090
GTCTGCTTAAAAACAGGAAACCACATATCTCCACCC | 3670 | 1600 | 10700 | 1990
GGGAACTGGGGAAGGGGATGTGGTAACCAGAACCAC | 543 | 869 | 2600 | 1050
ATCAAACCCCAGGATATGTTGGTTTTGTAGGTTGTC | 562 | 874 | 524 | 629
GCCTGAGCGGAAACCCGGCGCCACCACAAGATGGCA | 637 | 990 | 2040 | 1200
ACAGGAAATGACTTAGGGAAAGTCCCAACCGCAATC | 2800 | 1230 | 15700 | 1530
GCTCCTGGCCCGCACTTCCGACCACACACTGGGGAC | 557 | 1180 | 592 | 1610
AATCATCAGGGAAATGCAAATCAAAACCACAATCAG | 547 | 1480 | 1200 | 1300
AGGCCCACCTGCTGCGGATGTGGTCTCTGTGTGTGC | 2340 | 774 | 6240 | 1340
GAGCATAGCCTAGCAGGATGTGGTTAAATACATTTG | 3320 | 747 | 32800 | 1970
GCAGGCGGAGCTTGAGGAAACCGCAGATAAGTTTTT | 463 | 9080 | 2510 | 10200
CATTTACAGAAAAGGAAACCGCAAGTTTGAGCAAGT | 976 | 25200 | 2150 | 30700
TGTGTAACTTCCTGGCTTTGGTGGTTTCCCCCTCCT | 1150 | 757 | 1390 | 2180
GCTGATAAAACAGGATGTGGTAAAGAAGCCGGCCAA | 5160 | 817 | 18000 | 8590
GTGGGAGCGGAAGCCTGAGCGGCCTGCGGCCTCCGG | 863 | 692 | 1070 | 1040
GCGGGCGGAAGTGCCGAGGTTGTACCGCGGCGCTGG | 2020 | 714 | 2260 | 1200

Sequence | ETS1 binding intensity (ETS1 [1]) | RUNX1 binding intensity (RUNX1 [2]) | ETS1 binding intensity (ETS1 [3]) | RUNX1 binding intensity (RUNX1 [4])
ACTACAGGAGGAAACTACAGCCTAAACCACATGCAA | 510 | 975 | 1010 | 892
AACCTAGAAAAGGAAGCTGCGGTTTTTCAGGGTATG | 697 | 8830 | 6430 | 12300
TTCAGGAAATGCAAACGGCTGCAGAGACCGCAGAGG | 499 | 793 | 2490 | 1090
CCCGCCGGAAGGACGCGTCTGCGTCTCTGCGGCGAG | 680 | 688 | 1010 | 955
CCAGCAAAGGAAGCTTGGTCAACCACAGCAGCCTGT | 393 | 850 | 463 | 891
ACAGACCAGGGGATTTCCTGTGGGTGGAGTCCTCAG | 859 | 676 | 771 | 1500
GAGGAAGAGTCTTCCTGTAACCACTAGAGGGCGCTG | 592 | 705 | 663 | 960
TTATTTCCTCTTTTTTTTTTTTTTTTTGGTTTTGCT | 483 | 1960 | 440 | 4230
CTCTCTGGGCGGAAGGAACGCGGTCACCCTGAGAAA | 547 | 833 | 968 | 871
GTCTTAGGTCGGAAGTCTGTGGTCCCTGTTCACATG | 796 | 835 | 910 | 953
CCCACTTCCTGTCCCTGCATGCTGTGGGGCAGGCAG | 1500 | 784 | 1570 | 2420
GAAAACACAGGAAGCCGTCCGCGCAACCGCGTTGCA | 1520 | 840 | 2160 | 1150
AAACCCCAAACAGGAAGTGGTAAAGCAACCTGCATC | 11200 | 826 | 16400 | 7980
AGTGGAGTAGGAACCGGAAAACCACAATAAGTCCCA | 2170 | 1470 | 12400 | 3630
CAGAAACATCCCTCCTGCCGCCGCTTTGTGGTACCA | 378 | 983 | 526 | 925
GAAGCGATATTTCCTCCTGGGGTTGACCGCCCCGTG | 492 | 761 | 478 | 1090
CGGGGGCCAGGCTTCCTGTGGTGGGAGCGGCAGGCC | 443 | 830 | 477 | 1350
CCCCTTAGCACAGGATGTGGTCTTTGCATCTTCATT | 4640 | 1040 | 7360 | 2960
CCGGGCTGCGGAAGGCGGGAATTCTGCGGTTCGCGG | 405 | 1230 | 1990 | 1720
CCTCGGTTCGGAAACGGCGAAAGCAAACCGCAAGGA | 478 | 2260 | 3890 | 3120
